In all, about 5,500 compounds went through this assay and about 2,000 (36%) were called active. About 18% were inconclusive and are not listed. Rule as the data show it: active = normalized growth mostly below about 0.91 (no sharp cut-off); inconclusive = no clear call, values can overlap the other calls; inactive = mostly above about 0.92. The list shows a part of the results.
Assay: chemical genetic growth profiling, strain panel (AID 1159580);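 also: tested at 20 µM; growth read once vehicle control cultures reached saturation at 30 °C; 1 = growth at the plate median or of vehicle wells; lower values mean less growth of the strain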
Settings: S. cerevisiae deletion strains, growth OD

Measured: normalized growth

OC[C@H]1O[C@H](OCCCc2ccc(O)cc2)[C@H](O)[C@@H](O)[C@@H]1O
inactive: locus YHR030C, strain SLT2, active compounds read low 0.97 | locus YHR079C, strain IRE1, active compounds read low 0.993 | locus YJL095W, strain BCK1, active compounds read low 1 | locus YJR066W, strain TOR1, active compounds read low 0.93 | locus YLR113W, strain HOG1, active compounds read low 0.979 | locus YNL183C, strain NPR1, active compounds read low 0.933 | locus YOR231W, strain MKK1, active compounds read low 0.975 | locus YPL256C, strain CLN2, active compounds read low 0.968

CNCCc1c[nH]c2ccc(O)cc12
inactive: locus YAL040C, strain CLN3, active compounds read low 1.01 | locus YCL061C, strain MRC1 (second series), active compounds read low 1.01 | locus YDR150W, strain NUM1, active compounds read low 0.994 | locus YDR363W, strain ESC2, active compounds read low 1.01 | locus YER002W, strain NOP16, active compounds read low 1.01 | locus YGR078C, strain PAC10, active compounds read low 1.02 | locus YMR307W, strain GAS1, active compounds read low 1 | locus YNL128W, strain TEP1, active compounds read low 1 | locus YNL175C, strain NOP13, active compounds read low 1.01 | locus YNL197C, strain WHI3, active compounds read low 1.02 | locus YNL224C, strain SQS1, active compounds read low 1.01 | locus YNL322C, strain KRE1, active compounds read low 1.02 | locus YOR083W, strain WHI5 (second series), active compounds read low 1.01 | locus YPL055C, strain LGE1, active compounds read low 1.01 | locus YPL241C, strain CIN2, active compounds read low 1

Source: PubChem BioAssay AID1159580 (chemical genetic matrix, 2015)
